The source of these data is ChEMBL document CHEMBL3988442, “University of Dundee, Small-Polar-MMV Screening Library” (2021).

Each structure is given as a SMILES string. The whole screen tested about 53,000 compounds, of which about 900 (1.7%) showed an effect of 50% or more. The entries come from a sample that favours strong results as a whole.

The subject of this experiment is Mycobacterium tuberculosis. Kind of experiment: Cornell - Phenotypic assay to identify agents that inhibit growth of Mycobacterium tuberculosis. Format: functional. Set-up: scale not given: direction of the effect not stated beside the values. The note with it: 10 mM as filed; unlikely as a test dose.
As to `Cc1ccccc1C1CCCN1Cc1ccc(S(=O)(=O)N(C)C)o1` (configuration not stated), the “Percent Effect” value is on record as 23.54%.
Under `Cc1noc(C(C)Nc2ccc3c(c2)CCC3)n1` (configuration not stated) stands -0.4193%; under `O=C(NC1CCCc2c1[nH]c1ccc(F)cc21)c1n[nH]c2c1CCC2` (configuration not stated), 5.755%; under `CCOc1ncccc1CNCc1c(C)nn(C)c1N(C)C`, -13.13%.
The same measure for `Fc1cnc(N2CCO[C@H]3[C@H](OCC4CCOCC4)CC[C@@H]32)nc1.O=C(O)C(F)(F)F`: -12.23%; for `CC(Nc1nc(-c2ccccc2)nc2c1CCNCC2)c1cccnc1` (configuration not stated): 76.64%.
Take `COC1CCN(C(=O)CC(C)(C)C)CC(=O)N(C)c2ccccc21` (configuration not stated): the “Percent Effect” value is given as 2.903%.
As to `COc1ccc(CNc2ncc(-c3cc(C)no3)c(C(C)C)n2)cc1`, the “Percent Effect” value was found to be 36.58%.
Turning to `CCN(CC)S(=O)(=O)N1CCCC1c1nnc2n1CCN(C)CC2` (configuration not stated), the “Percent Effect” value is 42.64%.
As to `CN(C)c1ncc(CN2CCC(O)(c3ccccc3F)CC2)cn1.O=C(O)CC(O)(CC(=O)O)C(=O)O`, the “Percent Effect” value is recorded as 6.266%.
`Cc1ccccc1CS(=O)(=O)c1nnc(C(C)NC(=O)OC(C)(C)C)o1` (configuration not stated): the “Percent Effect” value worked out at 104.2%.
With `O=C(c1cc[nH]n1)N1CCOCC2(C1)CN(c1ccccc1)C(=O)CO2` (configuration not stated), the “Percent Effect” value is 56%.
Turning to `Cc1nc(CN2CCC(N(C)Cc3nnc(C4CC4)n3C)C2)cs1` (configuration not stated), the “Percent Effect” value was found to be 55.81%.
The same measure for `Cc1nnc(C(C)N2CCc3[nH]c4ccccc4c3C2)o1` (configuration not stated): 28.26%; for `CCCc1cc(=O)[nH]c(-c2cccc(CN3CCCCCC3)c2)n1`: 11.6%.
Regarding `Cc1nc(N2CCC(CC(=O)N3CCCC3)CC2)c2cnn(C)c2n1`, the “Percent Effect” value was 3.468%.
Turning to `NC(=O)NC(=O)CNC1(c2ccc(Cl)cc2)CCCC1`, the “Percent Effect” value was found to be 4.44%.
The same measure for `CCCNc1nc(CS(=O)(=O)c2ccccc2)cs1`: -0.8742%; for `Cc1cccc(CN2CCC3(CCN(c4ncccn4)CC3)C2=O)c1.O=C(O)C(F)(F)F`: 58.32%; for `Cc1nn(C)c(C)c1CN1CCCC1c1nccc(CN(C)C)n1` (configuration not stated): -90.49%.
The same measure for `OCCNc1nccc(-c2cn3nccc3nc2C2CCCCC2)n1`: 15.49%.
As to `CCCNC(=O)CNC(=O)c1scnc1C`, the “Percent Effect” value was -19.92%.
Under `O=C1COc2cc(C(=O)NS(=O)(=O)c3ccc(F)c(F)c3)ccc2N1` stands -19.76%.
For the compound `CC(=O)N1CCN(C(C)c2nnc(CC(C)C)o2)CC1` (configuration not stated), the “Percent Effect” value is on record as 3.173%.
The same measure for `CS(=O)(=O)NCC1Cc2ccccc2O1` (configuration not stated): -12.85%; for `Cn1nc(C2CN(S(C)(=O)=O)C2)c2nccnc21`: -1.799%.
In the case of `COc1ccc(CNC(=O)C(NC(=O)Cc2ccccc2)C(C)C)cn1` (configuration not stated), the “Percent Effect” value was determined as -38.43%.
As for `COc1cccc(CN2CCCCCC2c2cccc(F)c2)c1O` (configuration not stated), the “Percent Effect” value worked out at 45.8%.
In the case of `Oc1ccc(N(CCc2ccccc2)CCn2cncn2)cc1`, the “Percent Effect” value was found to be 107%.
Under `CNC(=O)CN1CCOCC12CCN(C(=O)c1ccc(C)cc1)CC2.O=C(O)C(F)(F)F` stands 15.73%; under `Cc1cc(NC(=O)C2CCN(c3ncccc3C#N)CC2)no1`, -28.06%; under `CCn1cc2c(n1)C(COC)CN(Cc1ccoc1)C2` (configuration not stated), -14.11%.
As to `CC(=O)N1CCC[C@@H](NCc2cccc(F)c2)[C@@H]1c1ccc(C)s1.Cl`, the “Percent Effect” value is recorded as -22.92%.
With `COCC(=O)Nc1ccc(Oc2ccsc2C(=O)O)cc1`, the “Percent Effect” value amounted to 86.45%.
For `COC(=O)Nc1cccc(C(=O)N(C)Cc2cccc(O)c2)c1`, the “Percent Effect” value worked out at 16.47%.
Take `Cc1cc2ccccc2n1CCC(=O)N1CCCC2(CC1)CNC(=O)O2` (configuration not stated): the “Percent Effect” value is -6.951%.
In the case of `CN1CCC(N(C)C(=O)c2cnc3c(cnn3C3CCCC3)c2)CC1`, the “Percent Effect” value was 15.63%.
For `O=C(NCC1CCOC1)c1csc(-c2ccc(F)cc2)n1` (configuration not stated), the “Percent Effect” value is reported as -10.74%.
Consider `CS(=O)(=O)N1CCCC(c2nc(-c3ccccc3)c[nH]2)C1` (configuration not stated), for which the “Percent Effect” value was 4.975%.
For `CN(C)C(=O)CN1CCCC(c2nccnc2-c2cccc(Cl)c2)C1` (configuration not stated), the “Percent Effect” value is listed as 27.94%.
Take `O=C(NCc1cccs1)NCC(O)c1ccoc1` (configuration not stated): the “Percent Effect” value came out at 18.49%.
`CN1C(=O)[C@H]2CC[C@@H]1CN(c1ncnc3ccsc13)C2`: the “Percent Effect” value is recorded as 26.9%.
Turning to `N#Cc1nc(COc2ccc3c(c2)OCO3)oc1N1CCCC1`, the “Percent Effect” value is reported as 60.43%.
Turning to `CNCc1cc(F)ccc1Oc1ccc(Cl)cc1`, the “Percent Effect” value is -16.87%.
As for `COC(=O)Cn1c(=O)nc2n1C(=O)N(c1cccc(C)c1)C2`, the “Percent Effect” value is on record as 2.841%.
Take `CN(C)c1ncc(CN2CCCC(Nc3ccc4c(c3)OCCO4)C2)s1` (configuration not stated): the “Percent Effect” value worked out at 37%.
Under `CCc1ccc(C(COC)NC(=O)c2ccc(F)c(NC(C)=O)c2)o1` (configuration not stated) stands -34.26%.
Consider `COC(=O)Nc1nc2c(s1)CN(C(=O)NCc1cccs1)CC2`, for which the “Percent Effect” value was found to be 35.61%.
The same measure for `Cn1nc(CN2CCCCC(N)C2)c2c(Cl)cccc21` (configuration not stated): -4.365%; for `CC(C)(O)C1CCN(C(=O)Nc2nc(-c3ccccc3)ns2)CC1`: 105.1%.
Regarding `CCc1cn[nH]c1C1CCN(c2cc(C)c3cccc(OC)c3n2)CC1`, the “Percent Effect” value came out at 57.17%.
Take `Cc1nc(-n2nc(-c3cccs3)cc2N)[nH]c(=O)c1C`: the “Percent Effect” value amounted to 75.1%.
Consider `CNc1cc(CCNS(=O)(=O)c2ccccc2)nc(-c2ccccn2)n1`, for which the “Percent Effect” value is listed as 45.23%.
In the case of `CCCn1nnc(NCc2ccc(-c3ccc(Br)cc3)o2)n1`, the “Percent Effect” value is given as 31.95%.
With `OCCOc1cc(F)ccc1NCc1ccc(F)c(F)c1`, the “Percent Effect” value is 11.25%.
Take `CCc1ccc(CN(C)c2cc(COC)nc3ccnn23)cc1`: the “Percent Effect” value was found to be 59.92%.
Regarding `O=C(NCCCOCC1CCCO1)c1cccnc1N1CCCC1` (configuration not stated), the “Percent Effect” value amounted to 105.2%.
Turning to `CC(C)c1nc(N2CCC(N3CCCC(O)C3)CC2)c2cnn(C)c2n1` (configuration not stated), the “Percent Effect” value is recorded as 28.63%.
Regarding `Nc1ncc(-c2ccc(NC(=O)[C@@H]3CCCCN3)cc2)cn1`, the “Percent Effect” value is on record as -8.73%.
Consider `Fc1cnc(N2CCOC3(CCN(Cc4ccsc4)CC3)C2)nc1.O=C(O)C(F)(F)F.O=C(O)C(F)(F)F`, for which the “Percent Effect” value amounted to 103.8%.
As for `CCn1cc(S(=O)(=O)NC(CO)Cc2c[nH]c3ccccc23)cn1` (configuration not stated), the “Percent Effect” value was -1.971%.
Under `CCc1noc(C(C)N2CCN(CC(=O)N3CCOCC3)CC2)n1` (configuration not stated) stands 11.6%.
The same measure for `CCOC(=O)c1cc(C(C)(O)CCC=C(C)C)on1` (configuration not stated): 106.6%.
As to `Cc1ccc(CN2CCC3(C2)C(=O)N(CC(N)=O)c2ccccc23)s1` (configuration not stated), the “Percent Effect” value turned out to be 3.211%.
For the compound `Cc1ccc(-n2nnc(C(=O)NCC3CCCCC3)n2)cc1`, the “Percent Effect” value was 32.3%.
`Clc1ccc(OCCc2cc(C3CCN(c4ncccn4)C3)n[nH]2)cc1` (configuration not stated): the “Percent Effect” value is given as 81.19%.
Take `O=C(c1cccc2ccnn12)N1CCCC1Cn1cccn1` (configuration not stated): the “Percent Effect” value is given as 2.312%.
For the compound `Cc1nn(CC(=O)N2CCN(c3ccc(F)cc3)CC2)c(C)c1Cl`, the “Percent Effect” value was -1.208%.
`CC(C)=CCN1C[C@@H]2CN(C(=O)c3ccc(CO)cc3)C[C@]2(C(=O)O)C1`: the “Percent Effect” value is on record as 22.99%.
For the compound `N#Cc1cn[nH]c1NCc1cc(I)cc(I)c1O`, the “Percent Effect” value was 104.4%.
As to `FC1(F)CCN(Cc2cccnc2)CC12CCN(c1ccccn1)C2.O=C(O)C(F)(F)F.O=C(O)C(F)(F)F.O=C(O)C(F)(F)F` (configuration not stated), the “Percent Effect” value was -7.439%.
For `COCC(=O)N1C[C@@H]2OCCN(Cc3c(C)noc3C)[C@@H]2C1`, the “Percent Effect” value came out at -0.2298%.
As to `Cc1cc(C)n(C2=NC(NCCC(C)C)c3c(sc4c3CCCC4)N2)n1` (configuration not stated), the “Percent Effect” value is given as 1.366%.
On to `CN(C)C1Cc2ccccc2N(S(=O)(=O)c2ccc(C#N)cc2)C1` (configuration not stated), for which the “Percent Effect” value is recorded as 12.67%.
Consider `CCN(Cc1ccncc1)CC1(O)CCN(C(=O)c2cccc(C)n2)C1` (configuration not stated), for which the “Percent Effect” value is -8.223%.
On to `CCc1cc(=O)[nH]c(NC2CCN(S(=O)(=O)c3ccccc3)CC2)n1`, for which the “Percent Effect” value is reported as 69.51%.
`Cc1nnc(CN(Cc2ccc3c(c2)OCO3)C2CCC(C)CC2)o1` (configuration not stated): the “Percent Effect” value stood at 50.97%.
`Cc1cccc(CN2CCC3(CCN(c4ncccn4)C3)C2=O)c1` (configuration not stated): the “Percent Effect” value was 5.151%.
As to `O=C(Cc1cccnc1)N1CCCC(n2cncn2)C1` (configuration not stated), the “Percent Effect” value is -17.88%.
For the compound `CC(C)n1ccc(-c2cc(C(=O)NC3CC3)c3ccccn23)n1`, the “Percent Effect” value is reported as -20.13%.
As for `c1cc(-c2nc3c(c(NCCc4c[nH]cn4)n2)CCNCC3)ccn1`, the “Percent Effect” value turned out to be -23.76%.
Take `Cn1cccc1C(O)CNC(=O)c1cccc(Cl)c1` (configuration not stated): the “Percent Effect” value came to 49.37%.
For `Cc1cc(OCC(=O)NC(C)c2ccc(N3CCOCC3)cc2)no1` (configuration not stated), the “Percent Effect” value is 4.093%.
Regarding `COCCCNC(=O)N1CCN(C(=O)c2nsc3ccccc23)CC1`, the “Percent Effect” value came to 12.5%.
The same measure for `CN(CCS(=O)(=O)c1cc(Cl)ccc1Cl)CC(=O)Nc1ccc(F)cc1`: 110.1%; for `COc1cccc(-c2nc(C)c(C(=O)N[C@@H](CCSC)C(=O)O)s2)c1`: 4.928%.
The same measure for `O=C(c1sccc1-n1cnnn1)N1CCC(Cc2ccccc2)CC1`: 28.81%; for `COc1cccc(S(=O)(=O)CCN2CCCN(C(C)=O)CC2)c1`: 16.19%; for `CCc1cc(=O)n(CC(=O)N2CCCC2)c(-c2ccc(F)cc2)n1`: 28.21%.
In the case of `CNC(=O)c1cccc(CC2COCCN(Cc3ccsc3)C2)n1` (configuration not stated), the “Percent Effect” value was -5.574%.
`COc1c(C2CCCN2C(=O)c2cncnc2C)c(C)nn1C` (configuration not stated): the “Percent Effect” value was -27.58%.
Turning to `CC(=O)N1CCc2c(nc(N(C)C)nc2N(C)CCC2CCCCO2)C1` (configuration not stated), the “Percent Effect” value is given as -8.037%.
Take `Cc1noc(C)c1C(C)NC(=O)N1CCN(c2cccs2)CC1` (configuration not stated): the “Percent Effect” value is reported as 32.97%.
Take `Fc1cccc(N2C[C@H]3CCN(c4cccnc4)C[C@H]3C2)c1.O=C(O)C(F)(F)F`: the “Percent Effect” value came to 50.35%.
Under `CCC[C@H]1CN(c2nc(CO)cs2)C[C@@H]1NC(=O)C1(COC)CC1` stands 20.53%; under `CCn1nccc1C(=O)Nc1nc(C)c(C(C)=O)s1`, 37.96%.
Consider `Cc1nnc(-c2cccc(C#N)c2)n1C1CCN(C(C)C)C1=O` (configuration not stated), for which the “Percent Effect” value amounted to 5.61%.
For `CCOc1ccc(NC(C)=O)cc1S(=O)(=O)Nc1nccs1`, the “Percent Effect” value is on record as 7.151%.
Turning to `CN(Cc1cccc(F)c1)C(=O)CN1CCCC1CCc1ccccc1` (configuration not stated), the “Percent Effect” value was 61.93%.
The same measure for `COc1ccc(CNC(Cc2ccsc2)c2ccc(C)cn2)c(OC)c1` (configuration not stated): 18.63%.
Under `NC(=O)C1CCN(C(=O)NC2CCN(CC3CCCC3)C2)CC1` (configuration not stated) stands 21.86%; under `COc1cc(C)cc(OC)c1C(C(=O)O)N(C)Cc1c(C)nn(C)c1C` (configuration not stated), 1.527%.
